Test [1] deals with Retinoic acid receptor RXR-alpha (Homo sapiens) (UniProt P19793). In words: ATG_RXRa_TRANS: Attagene TRANS-FACTORIAL HepG2 Assay for human Retinoid X Receptor alpha (RXRa) (AID 2283012; active = hit-call score of the fitted dose curve at least 0.9, where 1 is the maximum). Put shortly:
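Cells (HepG2) carried transiently transfected GAL4-responsive reporter units. Following a 24 h chemical incubation, reporter mRNA induction was read via RT-PCR fragment analysis; DMSO served as negative control and baseline.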

For test [2], the target named is human Retinoid X Receptor beta (RXRb), RXRB (gene 6257) (UniProt P28702). In words: ATG_RXRb_TRANS: Attagene TRANS-FACTORIAL HepG2 Assay for human Retinoid X Receptor beta (RXRb) (AID 2283013; active = hit-call score of the fitted dose curve at least 0.9, where 1 is the maximum). The gist of the method: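 Multiplexed TRANS reporter assay in HepG2; 24 h dosing; reporter mRNA by RT-PCR/CE fluorescence; gain-of-signal relative to DMSO.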
Read-out in test [3]: E-selectin (Homo sapiens) (UniProt P16581)
In words: BSK_3C_Eselectin: BioMAP Diversity Plus: 3C Assay for Eselectin Biomarker Activity (AID 2283015).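 For outcome: cell surface E-selectin protein quantified by ELISA 24 h after dosing.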 Conditions: primary human endothelial cells (HUVEC); actives raise or lower the signal. Put shortly:
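ELISA read-out of E-selectin on endothelial monolayers after 24 h chemical treatment. Human umbilical vein primary cells served as the system, with DMSO defining baseline activity for bidirectional fitting.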

Read-out in test [4]: Interleukin-1 alpha (IL1a), IL1A (gene 3552)
In words: BSK_BE3C_IL1a: BioMAP Diversity Plus: BE3C Assay for Interleukin-1 alpha (IL1a) Biomarker Activity (AID 2283016). Particulars: primary human bronchial epithelial cells; actives raise or lower the signal. Put shortly: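 Cultures of primary human bronchial epithelial cells receive test chemical. After 24 h, IL-1a is quantified by ELISA, while parallel wells are fixed in TCA and SRB-stained for total protein. Changes in either direction are fitted relative to DMSO.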

Read-out in test [5]: Monocyte Chemoattractant Protein-1 (MCP1), CCL2 (gene 6347)
In words: BSK_3C_MCP1: BioMAP Diversity Plus: 3C Assay for Monocyte Chemoattractant Protein-1 (MCP1) Biomarker Activity (AID 2283017). Conditions: primary human endothelial cells (HUVEC); actives raise or lower the signal. Put shortly:
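ELISA read-out of MCP-1 from human umbilical vein endothelial cell cultures harvested 24 h post-dosing. Gain or loss of signal was fitted relative to DMSO.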

Read-out in test [6]: Monocyte Chemoattractant Protein-1 (MCP1), CCL2 (gene 6347)
In words: BSK_4H_MCP1: BioMAP Diversity Plus: 4H Assay for Monocyte Chemoattractant Protein-1 (MCP1) Biomarker Activity (AID 2283018). Particulars: primary human endothelial cells (HUVEC); actives raise or lower the signal. The gist of the method: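 Readout: MCP-1 ELISA on compound-treated HUVEC, sampled 24 h post-dosing. Baseline and negative control DMSO; bidirectional fit. Overt toxicity checked alongside by sulforhodamine B protein staining at time of biomarker measurement.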

Read-out in test [7]: Human Leukocyte Antigen - DR isotype (HLADR), HLA-DRA (gene 3122)
In words: BSK_3C_HLADR: BioMAP Diversity Plus: 3C Assay for Human Leukocyte Antigen - DR isotype (HLADR) Biomarker Activity (AID 2283019). Particulars: primary human endothelial cells (HUVEC); actives raise or lower the signal. Put shortly: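 ELISA readout of surface HLA-DR on human umbilical vein endothelium, taken 24 h after chemical treatment. Gain- and loss-of-signal were both fitted relative to DMSO.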

Read-out in test [8]: Interleukin-8 (IL8), CXCL8 (gene 3576)
In words: BSK_3C_IL8: BioMAP Diversity Plus: 3C Assay for Interleukin-8 (IL8) Biomarker Activity (AID 2283020). Conditions: primary human endothelial cells (HUVEC); actives raise or lower the signal. The gist of the method:
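Human vascular endothelial cells (umbilical vein) in the 3C system; IL-8 level detected by ELISA at 24 h post-dose, with DMSO as baseline.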

Read-out in test [9]: Monokine induced gamma interferon (MIG), CXCL9 (gene 4283)
In words: BSK_3C_MIG: BioMAP Diversity Plus: 3C Assay for Monokine induced gamma interferon (MIG) Biomarker Activity (AID 2283021). Conditions: primary human endothelial cells (HUVEC); actives raise or lower the signal. Put shortly: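 After 24 h of treatment, human umbilical vein endothelial cultures (3C system) had their MIG biomarker level determined by ELISA, with DMSO serving as negative control.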

For test [10], the target named is human Vitamin D Receptor (VDR), VDR (gene 7421) (UniProt P11473). In words: ATG_VDR_TRANS: Attagene TRANS-FACTORIAL HepG2 Assay for human Vitamin D Receptor (VDR) (AID 2283022; active = hit-call score of the fitted dose curve at least 0.9, where 1 is the maximum). The gist of the method: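 Steps: transfect HepG2 with GAL4-UAS-driven reporter constructs; dose compounds 24 h; isolate RNA, reverse-transcribe, PCR-amplify with 6-FAM-labelled primer extension and HpaI digestion; quantify fragments by capillary electrophoresis relative to DMSO.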

The nature of test [11]: BSK_3C_SRB: Viability Assessment in the BioMAP Diversity Plus: 3C Assay (AID 2283023).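 Note: fitted both ways against DMSO so a hit may be signal rise or drop.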 Particulars: primary human endothelial cells (HUVEC). Put shortly:
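Absorbance at 560 nm of sulforhodamine B-stained (0.1%) total protein served as a cytotoxicity readout in human umbilical vein endothelial cells, 24 h after chemical treatment. Signal was fitted bidirectionally relative to DMSO.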

Read-out in test [12]: Matrix Metallopeptidase 1 (MMP1), MMP1 (gene 4312)
In words: BSK_BE3C_MMP1: BioMAP Diversity Plus: BE3C Assay for Matrix Metallopeptidase 1 (MMP1) Biomarker Activity (AID 2283024). Particulars: primary human bronchial epithelial cells; actives raise or lower the signal. Put shortly:
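Dose cells, wait 24 h, run MMP1 ELISA; cells are human bronchial epithelial primaries. Both increases and decreases relative to DMSO counted.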

A short description of test [13]: BSK_3C_Vis: BioMAP Diversity Plus: 3C Assay for Morphology Visualization (AID 2283025).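 For AC50: light microscopy image of cell morphology used as background control.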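 Note: fitted both ways so gain or loss versus DMSO counts.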 Particulars: primary human endothelial cells (HUVEC). The gist of the method: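 Endothelial cells from human umbilical vein were treated with test chemicals for 24 h and inspected by light microscopy for changes in cell conformation.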
Read-out in test [14]: Pselectin, SELP (gene 6403)
In words: BSK_4H_Pselectin: BioMAP Diversity Plus: 4H Assay for Pselectin Biomarker Activity (AID 2283026). Conditions: primary human endothelial cells (HUVEC); actives raise or lower the signal. The gist of the method:
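Human vascular endothelium from umbilical vein; P-selectin measured by ELISA at 24 h post-dose, with cytotoxicity checked by sulforhodamine B total-protein staining in parallel cultures (0.1% SRB after 10% TCA fixation, read at 560 nm).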

A short description of test [15]: BSK_4H_SRB: Viability Assessment in the BioMAP Diversity Plus: 4H Assay (AID 2283027).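 For AC50: curves fitted both ways versus DMSO so AC50 may be loss or gain.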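 Note: cells exposed to compound for 24 h before staining.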 Particulars: primary human endothelial cells (HUVEC). Put shortly: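 Human umbilical vein endothelial cells, 24 h after chemical dosing; total protein measured by 0.1% sulforhodamine B staining after 10% TCA fixation, read at 560 nm. Bidirectional fitting against DMSO.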
The nature of test [16]: BSK_BE3C_SRB: Viability Assessment in the BioMAP Diversity Plus: BE3C Assay (AID 2283028). Particulars: primary human bronchial epithelial cells. The gist of the method:
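Cells (human bronchial epithelial, primary) are treated with chemicals, and after 24 h the parallel cultures are fixed in 10% TCA. These are then stained with 0.1% SRB and read at 560 nm. Gain or loss of signal is fitted relative to DMSO.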

Read-out in test [17]: Thrombomodulin, THBD (gene 7056)
In words: BSK_3C_Thrombomodulin: BioMAP Diversity Plus: 3C Assay for Thrombomodulin Biomarker Activity (AID 2283029). Conditions: primary human endothelial cells (HUVEC); actives raise or lower the signal. Put shortly: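 Thrombomodulin ELISA, human primary HUVEC, 24 h post-dose; data fitted in both directions relative to DMSO.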

Results filed as inconclusive are left out. The source made the active and inactive calls. Rule for the calls, unless noted: active = hit-call score of the fitted dose curve at least 0.9, where 1 is the maximum; inactive = score below 0.9.

human Vitamin D Receptor (VDR), VDR (gene 7421), sequence (P11473 whole entry, looked up, the tested form may be a part): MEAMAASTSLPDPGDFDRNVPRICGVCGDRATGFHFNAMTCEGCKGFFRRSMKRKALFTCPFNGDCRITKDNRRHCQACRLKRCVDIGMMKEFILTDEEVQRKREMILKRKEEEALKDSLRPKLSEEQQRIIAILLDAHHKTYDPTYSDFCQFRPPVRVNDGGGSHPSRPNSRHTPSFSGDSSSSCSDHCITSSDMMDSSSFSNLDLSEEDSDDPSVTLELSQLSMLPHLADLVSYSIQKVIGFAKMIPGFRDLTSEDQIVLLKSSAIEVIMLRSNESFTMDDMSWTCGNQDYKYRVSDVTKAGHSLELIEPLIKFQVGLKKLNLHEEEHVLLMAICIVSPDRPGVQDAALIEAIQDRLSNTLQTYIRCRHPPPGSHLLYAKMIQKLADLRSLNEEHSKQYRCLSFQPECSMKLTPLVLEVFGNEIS
Retinoic acid receptor RXR-alpha (Homo sapiens), sequence (P19793 whole entry, looked up, the tested form may be a part): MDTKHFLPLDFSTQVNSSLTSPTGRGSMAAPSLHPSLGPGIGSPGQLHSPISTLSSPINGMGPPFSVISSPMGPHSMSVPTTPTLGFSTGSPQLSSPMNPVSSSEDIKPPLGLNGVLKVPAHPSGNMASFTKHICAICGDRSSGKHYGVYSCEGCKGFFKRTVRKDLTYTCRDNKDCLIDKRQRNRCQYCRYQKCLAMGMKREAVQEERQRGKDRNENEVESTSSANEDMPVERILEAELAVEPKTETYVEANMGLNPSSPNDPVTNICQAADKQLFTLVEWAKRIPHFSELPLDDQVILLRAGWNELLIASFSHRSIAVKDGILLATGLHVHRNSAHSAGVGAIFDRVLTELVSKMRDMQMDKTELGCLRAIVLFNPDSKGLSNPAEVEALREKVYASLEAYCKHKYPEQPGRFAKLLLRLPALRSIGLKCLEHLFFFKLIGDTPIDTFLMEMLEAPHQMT
E-selectin (Homo sapiens), sequence (P16581 whole entry, looked up): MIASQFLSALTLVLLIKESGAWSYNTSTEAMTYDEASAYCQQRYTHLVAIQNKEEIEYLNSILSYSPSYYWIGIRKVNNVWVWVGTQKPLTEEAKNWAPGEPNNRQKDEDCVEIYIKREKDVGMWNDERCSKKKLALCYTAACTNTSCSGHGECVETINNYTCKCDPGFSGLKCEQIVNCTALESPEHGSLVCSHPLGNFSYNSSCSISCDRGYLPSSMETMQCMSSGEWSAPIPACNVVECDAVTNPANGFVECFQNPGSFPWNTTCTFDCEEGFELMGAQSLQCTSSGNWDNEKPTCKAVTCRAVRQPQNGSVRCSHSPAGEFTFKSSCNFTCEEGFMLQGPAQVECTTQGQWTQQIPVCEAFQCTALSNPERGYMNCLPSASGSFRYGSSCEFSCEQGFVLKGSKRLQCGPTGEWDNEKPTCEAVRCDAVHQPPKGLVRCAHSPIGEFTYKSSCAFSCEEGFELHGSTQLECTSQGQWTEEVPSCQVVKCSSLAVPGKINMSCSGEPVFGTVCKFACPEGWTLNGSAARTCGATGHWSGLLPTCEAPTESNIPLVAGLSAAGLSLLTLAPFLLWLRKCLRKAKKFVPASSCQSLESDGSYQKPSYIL
human Retinoid X Receptor beta (RXRb), RXRB (gene 6257), sequence (P28702 whole entry, looked up): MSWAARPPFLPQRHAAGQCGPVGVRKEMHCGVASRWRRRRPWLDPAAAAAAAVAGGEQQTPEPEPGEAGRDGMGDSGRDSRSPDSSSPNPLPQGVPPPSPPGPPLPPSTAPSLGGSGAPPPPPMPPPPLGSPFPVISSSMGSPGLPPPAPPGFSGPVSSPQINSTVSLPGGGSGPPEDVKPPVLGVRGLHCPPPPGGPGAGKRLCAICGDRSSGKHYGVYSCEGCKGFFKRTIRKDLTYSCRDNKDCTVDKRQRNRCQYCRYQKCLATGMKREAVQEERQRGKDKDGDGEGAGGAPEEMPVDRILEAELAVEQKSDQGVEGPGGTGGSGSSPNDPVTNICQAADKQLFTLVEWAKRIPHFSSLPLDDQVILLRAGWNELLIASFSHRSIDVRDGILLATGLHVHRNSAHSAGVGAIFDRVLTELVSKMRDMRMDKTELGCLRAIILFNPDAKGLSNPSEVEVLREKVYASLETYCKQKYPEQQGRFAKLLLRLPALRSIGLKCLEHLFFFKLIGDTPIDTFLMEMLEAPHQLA

Consider `O=C(CBr)OCc1ccccc1`, for which, in test [1], the compound was classed as inactive.

The term AC50 denotes the midpoint of the concentration-response curve, whichever way the signal moves. `O=P(Oc1ccccc1)(Oc1ccccc1)Oc1ccccc1`: the outcome in test [1], in test [2], in [3], in test [4], in [9] and in test [10] was inactive. The outcome in test [12], in [16] and in test [17] was inactive. The AC50 is 33.5 µM (active) in test [5]; 13.6 µM (active) in test [6]; 33.1 µM (active) in [7]; 29.4 µM (active) in test [8]; 30.2 µM (active) in test [11]; 37.5 µM (active) in test [13]. The AC50 in [14] was 33.2 µM (active); in [15], 28.8 µM (active).

Turning to `CCNc1nc(Cl)nc(NC(C)(C)C)n1`, the compound was classed as inactive in test [1], in test [3], in test [4], in test [5], in test [6] and in [7]. The result in test [8], in test [9], in [10], in test [11], in test [12] and in test [13] was inactive. The result in test [14], in test [15], in [16] and in [17] was inactive.

On to `COCCOCCO`, for which the outcome in test [3], in test [4], in test [5], in [6], in test [7] and in test [8] was inactive. Also, the outcome in test [9], in test [11], in test [12], in [13], in [15] and in test [16] was inactive. In addition, the outcome in test [17] was inactive.

As to `c1ccc2c(c1)sc1ccccc12`, the result in [3], in [4], in test [5], in [6], in [7] and in [8] was inactive. Besides, the outcome in test [9], in test [10], in [11], in [12], in test [13] and in [15] was inactive. The result in test [16] and in [17] was inactive.

Regarding `OCC1CO1` (stereo unspecified), the outcome in test [3], in [4], in test [5], in test [6], in [7] and in [8] was inactive. Also, the result in test [9], in test [11], in test [12], in test [13], in test [15] and in test [16] was inactive. The result in [17] was inactive.

As for `CC(Cl)(Cl)C(=O)O`, the outcome in test [1], in test [3], in [4], in test [5], in [6] and in test [7] was inactive. Further, the outcome in test [8], in [9], in [11], in test [12], in test [13] and in test [14] was inactive. Further, the outcome in test [15], in test [16] and in test [17] was inactive.

Take `O=C(O)C(F)(F)OC(F)(F)C(F)(F)OC(F)(F)C(=O)O`: the call in test [2], in [3], in test [4], in [6], in [7] and in [8] was inactive. In addition, the outcome in test [9], in [10], in test [11], in [12], in [14] and in test [15] was inactive. For the same compound, the outcome in test [16] and in [17] was inactive.

With `O=P(OCC(Br)CBr)(OCC(Br)CBr)OCC(Br)CBr` (stereo unspecified), the call in [1], in [9], in test [14], in test [16] and in test [17] was inactive. The AC50 in [3] is 17.4 µM (active); in test [4], 29.3 µM (active); in [6], 3.45 µM (active); in test [8] it was 17.4 µM (active); in test [11], 10.3 µM (active); in test [12] it was 3.88 µM (active). Also, the AC50 in [13] was 12.4 µM (active); in test [15], 1.54 µM (active).
